Measured values from PubChem BioAssay AID1159580 (chemical genetic matrix, 2015).
Where “and” joins values, the source holds several entries; their conditions need not be identical. Identical values can stand only once. Among all 5,500 compounds or so, about 2,000 (36%) were called active. Roughly 18% stayed inconclusive and do not appear here. Cut-off read from the data, not from the text of the source: active = normalized growth mostly below about 0.91 (no sharp cut-off); inconclusive = no clear call, values can overlap the other calls; inactive = mostly above about 0.92. Some of the results follow.

Experiment: chemical genetic growth profiling, strain panel (AID 1159580);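 note: tested at 20 µM; growth read once vehicle control cultures reached saturation at 30 °C; 1 = growth at the plate median or of vehicle wells; lower values mean less growth of the strain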
Conditions: S. cerevisiae deletion strains, growth OD

Measured: normalized growth

CC(=O)NCc1c(I)c(NC(C)=O)c(I)c(C(=O)O)c1I
inactive: locus YAL013W, strain DEP1, stronger effect = lower value 0.997 | locus YAL021C, strain ccr4, stronger effect = lower value 0.989 | locus YAL026C, strain drs2, stronger effect = lower value 0.997 | locus YAL030W, strain snc1, stronger effect = lower value 1 | locus YBL061C, strain skt5, stronger effect = lower value 0.994 | locus YBR009C, strain hhf1, stronger effect = lower value 0.991 | locus YBR021W, strain FUR4, stronger effect = lower value 1.02 | locus YBR023C, strain chs3, stronger effect = lower value 0.993 | locus YBR171W, strain sec66, stronger effect = lower value 0.995 | locus YBR229C, strain ROT2, stronger effect = lower value 0.999 | locus YBR231C, strain swc5, stronger effect = lower value 1 | locus YBR279W, strain paf1, stronger effect = lower value 0.989 | locus YCL011C, strain gbp2, stronger effect = lower value 1 | locus YCL016C, strain dcc1, stronger effect = lower value 0.993 | locus YCL029C, strain bik1, stronger effect = lower value 0.982 | locus YCL061C, strain MRC1, stronger effect = lower value 0.983 | locus YCL069W, strain vba3, stronger effect = lower value 1 | locus YCR088W, strain abp1, stronger effect = lower value 1 | locus YDL005C, strain med2, stronger effect = lower value 1 | locus YDL035C, strain GPR1, stronger effect = lower value 1.01 | locus YDL040C, strain nat1, stronger effect = lower value 1 | locus YDL074C, strain BRE1, stronger effect = lower value 0.982 | locus YDL101C, strain DUN1, stronger effect = lower value 0.991 | locus YDL134C, strain PPH21, stronger effect = lower value 0.999 | locus YDL185W, strain tfp1, stronger effect = lower value 0.959 | locus YDL192W, strain arf1, stronger effect = lower value 0.99 | locus YDR001C, strain nth1, stronger effect = lower value 1.01 | locus YDR069C, strain doa4, stronger effect = lower value 0.999 | locus YDR101C, strain arx1, stronger effect = lower value 0.996 | locus YDR137W, strain rgp1, stronger effect = lower value 1.01 | locus YDR150W, strain NUM1, stronger effect = lower value 0.995 | locus YDR159W, strain sac3, stronger effect = lower value 0.99 | locus YDR162C, strain NBP2, stronger effect = lower value 0.997 | locus YDR195W, strain ref2 0.989 | locus YDR297W, strain sur2, stronger effect = lower value 0.995 | locus YDR318W, strain mcm21, stronger effect = lower value 0.984 | locus YDR334W, strain swr1, stronger effect = lower value 0.999 | locus YDR335W, strain msn5, stronger effect = lower value 1.01 | locus YDR388W, stronger effect = lower value 0.998 | locus YDR392W, strain spt3, stronger effect = lower value 0.957 | locus YDR502C, strain sam2, stronger effect = lower value 1 | locus YEL003W, strain gim4, stronger effect = lower value 1.01 | locus YEL037C, strain rad23, stronger effect = lower value 1 | locus YEL061C, strain CIN8 (second series), stronger effect = lower value 1 | locus YEL061C, strain CIN8, stronger effect = lower value 0.997 | locus YER015W, strain faa2, stronger effect = lower value 0.987 | locus YER016W, strain bim1, stronger effect = lower value 1 | locus YER110C, stronger effect = lower value 0.996 | locus YER111C, strain swi4, stronger effect = lower value 0.994 | locus YER155C, strain BEM2 (second series), stronger effect = lower value 1.01 | locus YER155C, strain BEM2, stronger effect = lower value 0.998 | locus YER167W, strain BCK2, stronger effect = lower value 1 | locus YFR010W, strain ubp6, stronger effect = lower value 0.998 | locus YGL078C, strain dbp3, stronger effect = lower value 1 | locus YGL086W, strain mad1, stronger effect = lower value 1.02 | locus YGL167C, strain pmr1, stronger effect = lower value 0.992 | locus YGL173C, strain kem1, stronger effect = lower value 0.995 | locus YGL227W, strain vid30, stronger effect = lower value 1 | locus YGL240W, strain doc1, stronger effect = lower value 0.986 | locus YGL248W, strain PDE1, stronger effect = lower value 1.01 | locus YGL253W, strain hxk2, stronger effect = lower value 0.996 | locus YGR078C, strain PAC10, stronger effect = lower value 1 | locus YGR135W, strain pre9, stronger effect = lower value 0.997 | locus YGR229C, strain SMI1, stronger effect = lower value 1 | locus YGR252W, strain gcn5, stronger effect = lower value 1.16 | locus YHR013C, strain ard1, stronger effect = lower value 0.997 | locus YHR027C, strain rpn1, stronger effect = lower value 1.01 | locus YHR030C, strain SLT2, stronger effect = lower value 0.996 and 1.01 | locus YHR079C, strain IRE1 (second series), stronger effect = lower value 0.992 | locus YHR079C, strain IRE1, stronger effect = lower value 1.02 | locus YHR094C, strain hxt1, stronger effect = lower value 0.98 | locus YHR129C, strain ARP1, stronger effect = lower value 0.997 | locus YHR142W, strain chs7, stronger effect = lower value 1.02 | locus YHR200W, strain rpn10, stronger effect = lower value 0.988 | locus YIL066C, strain RNR3, stronger effect = lower value 1 | locus YIL073C, strain SPO22, stronger effect = lower value 0.986 | locus YIL125W, strain kgd1, stronger effect = lower value 0.99 | locus YIR030C, strain dcg1, stronger effect = lower value 0.993 | locus YJL092W, strain hpr5, stronger effect = lower value 0.998 | locus YJL095W, strain BCK1 (second series), stronger effect = lower value 1 | locus YJL095W, strain BCK1, stronger effect = lower value 0.98 and 1.02 | locus YJL115W, strain asf1, stronger effect = lower value 0.993 | locus YJL129C, strain trk1, stronger effect = lower value 0.995 | locus YJL134W, strain LCB3, stronger effect = lower value 1 | locus YJL154C, strain vps35, stronger effect = lower value 1 | locus YJL164C, strain tpk1, stronger effect = lower value 0.996 | locus YJL166W, strain qcr8, stronger effect = lower value 0.991 | locus YJL168C, strain set2, stronger effect = lower value 0.992 | locus YJL187C, strain SWE1 (second series), stronger effect = lower value 0.987 | locus YJL187C, strain SWE1, stronger effect = lower value 1.02 | locus YJR043C, strain POL32, stronger effect = lower value 0.982 | locus YJR066W, strain TOR1, stronger effect = lower value 0.974
